Most compounds without a hit are left out; they make up all but 5.2% or so of the library.
Vif inh: HIV Vif inhibition; actives 0.35% (n = 340,000); HEK293T cells, Vif self-association by quenched fluorescence, imaging, 24 h; inhibition, % at 7.49 µM; AID 602346; in the data active means inhibition above about 50%, passing the limit was not always enough
GRIN3A LBD mod: modulators (binders) of human NR3A ligand-binding domain; AID 1259313; NR3A LBD differential scanning fluorimetry, Tm shift; 0% = protein alone, 100% = glycine-bound protein; Tm shift relative to glycine control, % at 25 µM; actives 2.5% (n = 340,000);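 active means melting temperature shift of at least 10% of the positive control shift, at one fixed dose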
esBAF inh: inhibitors of esBAF chromatin remodeling in mouse ES cells; Bmi1-luciferase knock-in reporter, 24 h; 100% = twice the neutral-well signal; reporter increase, % at 12.5 µM; actives 2% (n = 350,000); AID 602393; in the data active means activation above about 40%;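 further: a rise in the Bmi1 reporter signal indicates esBAF inhibition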
NadD block: blocks S. aureus nicotinate mononucleotide adenylyltransferase; purified NadD enzyme, colorimetric absorbance read-out; inhibition, % at 20 µM; actives 0.78% (n = 360,000); AID 602399; in the data active means inhibition above about 26%
SMARCA2 act: SMARCA2 function activation, primary screen | MG213 cells, MMTV-luciferase reporter, dexamethasone, overnight | actives 1% (n = 370,000) | activation, % at 9.1 µM; in the data active means activation above about 7.8%
SKN-1 block: inhibitors of C. elegans SKN-1; C. elegans VP596 Pgst-4::GFP/RFP ratio, acrylamide-induced, 24 h; actives 0.49% (n = 360,000); inhibition, % at 21.8 µM;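 active means interference check ratio from 0.5 to 1.5 plus GFP to RFP signal ratio inhibition reaching or exceeding a fixed threshold, cut at about 30% in these data, passing the limit was not always enough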
Each line names hits and unclear results; the compound was inactive in the other large screens.

COc1ccc(NC(=O)Nc2ccc3c(c2)[C@@H]2C[C@H](CC(=O)N4CCOCC4)O[C@H](CO)[C@@H]2O3)cc1	none (no result: Vif inh, GRIN3A LBD mod, NadD block, SMARCA2 act, SKN-1 block)
O=C(NC[C@@H]1[C@@H](c2ccccc2)[C@@H](CO)N1CC1CCCC1)C1CC1	none (no result: Vif inh, GRIN3A LBD mod, NadD block, SMARCA2 act, SKN-1 block)
Nc1nn2cc(-c3ccc(Br)cc3)nc2c2ccccc12	GRIN3A LBD mod 27, esBAF inh inconclusive
c1ccc(-c2nc(-c3ccc(-c4ccon4)s3)no2)cc1	esBAF inh 53
CCN1CCN(C(CNS(=O)(=O)c2ccc(C)cc2)c2cccnc2)CC1 (stereo not given)	Vif inh 53
COc1cccc(CNC(=O)CCl)c1	none (no result: esBAF inh)
c1ccc(CN2CN=C(Nc3nc4ccccc4s3)NC2)cc1	none
Cc1cc(C)nc(Nc2ccc(O)cc2)n1	none (no result: Vif inh)
Nc1ccc2nc(N)sc2c1	none
CC(C)CC#Cc1ccc2c(c1)O[C@@H](CN(C)C(=O)CN(C)C)[C@H](C)CN([C@H](C)CO)S2(=O)=O	none (no result: Vif inh, GRIN3A LBD mod, NadD block, SMARCA2 act, SKN-1 block)
COc1ccc(CC(=O)OCC(=O)NCc2ccc(Cl)cc2)cc1	Vif inh 80.1 (no result: esBAF inh)
CCOc1ccc(NC(=O)c2ccc(NS(=O)(=O)c3cccs3)cc2)cc1	GRIN3A LBD mod 23.9
C[C@@H]1CN([C@@H](C)CO)C(=O)c2cc(NC(=O)Nc3ccccc3)ccc2O[C@@H]1CN(C)CC1CC1	none (no result: Vif inh, GRIN3A LBD mod, NadD block, SMARCA2 act, SKN-1 block)
COc1ccc(CNC(=S)Nc2ccccc2)cc1Cl	none
COc1cccc(C#Cc2ccc3c(c2)[C@@H]2[C@@H](CCN2C(C)=O)[C@@H](CO)N3)c1	none (no result: Vif inh, GRIN3A LBD mod, NadD block, SMARCA2 act, SKN-1 block)
O=C(Nc1cc(Cl)ccc1C(=O)O)c1ccc(CN2C(=O)c3ccccc3C2=O)cc1	GRIN3A LBD mod 13
Cc1ccc(S(=O)(=O)N[C@H]2CC[C@H](CC(=O)NCCCN(C)C)O[C@H]2CO)cc1	none (no result: Vif inh, GRIN3A LBD mod, NadD block, SMARCA2 act, SKN-1 block)
Cc1ccc(NC(=S)N=Nc2c(O)n(C)c3ccc(S(=O)(=O)N4CCOCC4)cc23)cc1C	NadD block 31
COc1ccc2nc(NC(=O)c3ccccc3-c3ccccc3C(=O)O)sc2c1	none
Nc1c(C(=O)N2CCCC2)sc2nc(-c3ccccc3)ccc12	esBAF inh 69.0
Fc1ccc(-c2n[nH]c(=S)n2Cc2ccccc2)cc1	none (no result: SMARCA2 act)
CCCNC(=O)Nc1ccc2c(c1)C(=O)N(C)[C@H]1CC[C@H](CC(=O)NC3CCC3)O[C@@H]1CO2	none (no result: Vif inh, GRIN3A LBD mod, NadD block, SMARCA2 act, SKN-1 block)
CC(=O)Nc1cccc(NC(=O)C(=O)c2cn(CC(=O)N3CCCC3)c3ccccc23)c1	esBAF inh 47 (no result: GRIN3A LBD mod)
O=C(COC(=O)c1ccccc1-n1cnnn1)c1ccc(F)c(F)c1	esBAF inh 56
CCn1c(O)c(/C=C2\C=Nc3ccccc32)sc1=O	esBAF inh 76.6
O=C(Cc1csc(-c2ccccc2)n1)Nc1ccc(C(F)(F)F)cc1	GRIN3A LBD mod 13.3
COc1ccc(C(=O)Nc2ccc(NC(=O)c3ccccn3)cn2)cc1	none
Cc1ccc(Oc2c(F)c(F)nc(N3CCCC3)c2F)cc1	GRIN3A LBD mod 13 (no result: esBAF inh)
Cc1cc2oc(=O)cc(Cn3ncc(Cl)c(Cl)c3=O)c2cc1Cl	NadD block 27 (no result: SMARCA2 act)
C[C@H](CO)N1C[C@H](C)[C@H](CN(C)Cc2ccccn2)Oc2ncc(C#Cc3cccc(F)c3)cc2C1=O	none (no result: Vif inh, GRIN3A LBD mod, NadD block, SMARCA2 act, SKN-1 block)
COc1ccc(C(C#N)N2N=C(C)CC2c2ccccc2)cc1OC (stereo not given)	Vif inh 54.3
Cc1noc(C)c1S(=O)(=O)N(C)C[C@H]1OCCCC[C@@H](C)Oc2ccc(NC(=O)NC3CCCCC3)cc2C(=O)N([C@@H](C)CO)C[C@@H]1C	none (no result: Vif inh, GRIN3A LBD mod, NadD block, SMARCA2 act, SKN-1 block)
Oc1ccc2ccccc2c1CNc1ccc(Br)cn1	GRIN3A LBD mod 24.8
O=C(Nc1cccc(S(=O)(=O)NC2=NCCC2)c1)c1cn(-c2ccccc2)nc1-c1ccc(F)cc1	GRIN3A LBD mod 12
CCOC(=O)c1ccc(NC(=O)c2ccco2)cc1	esBAF inh 72
CCn1c(=N)n(CC(=O)c2ccc(Br)s2)c2ccccc21	esBAF inh 59
CC(C)c1c(C(=O)N/N=C/c2cccs2)nnn1-c1nonc1N	none
O=C(COc1ccccc1)Nc1ccc([N+](=O)[O-])cc1	none (no result: esBAF inh)
C[C@H]1CN([C@@H](C)CO)C(=O)Cc2cc(NS(=O)(=O)c3ccc(F)cc3)ccc2O[C@@H]1CN(C)C(=O)Nc1cccc2ccccc12	none (no result: Vif inh, GRIN3A LBD mod, NadD block, SMARCA2 act, SKN-1 block)
CCCNC(=O)OCCC12CC3CC(CC(C3)C1)C2	esBAF inh 55.6
Cc1ccc(-c2ccc3c(c2)O[C@@H](CN(C)Cc2cncnc2)[C@@H](C)CN([C@@H](C)CO)S3(=O)=O)cc1	none (no result: Vif inh, GRIN3A LBD mod, NadD block, SMARCA2 act, SKN-1 block)
Cc1ccc(C(=O)NNC(=S)Nc2cccc(Cl)c2Cl)cc1[N+](=O)[O-]	GRIN3A LBD mod 18 (no result: Vif inh, SMARCA2 act)
COc1ccc2[nH]c(=O)c(-c3nnn(-c4ccc(F)cc4)n3)cc2c1	none
Cc1ccc(C(=O)OCC(=O)Nc2ccc(N(C)C)cc2)cc1NC(=O)c1ccco1	GRIN3A LBD mod 15 (no result: esBAF inh)
Brc1ccc2nc(-c3ccccc3)c(Cc3ccsc3)n2c1	SKN-1 block 37.6 (no result: Vif inh, GRIN3A LBD mod)
COCCn1c(SCC(=O)N2CCC(C)CC2)nc2c(c1=O)SCC2	GRIN3A LBD mod 11
CCOP(=O)(OCC)C(NC(=O)Nc1ccc(C)c(Cl)c1)c1ccccc1 (stereo not given)	GRIN3A LBD mod 24 (no result: esBAF inh)
Clc1ccc(N=c2ssnc2Cl)cc1	GRIN3A LBD mod 13.7, SKN-1 block 92.0
COC(=O)c1ccc(C2c3c(n[nH]c3C)C(=O)N2c2ccc(C)cc2)cc1 (stereo not given)	GRIN3A LBD mod 35
COc1cccc(NC(=O)N2CCc3ccccc3C2)c1	esBAF inh 50
Cn1cc(CC(=O)NCc2ccc(F)cc2)c2ccccc21	none
Cc1ccccc1NC(=O)COC(=O)COc1ccc2c(c1)CCC2	none
C[C@@H]1CN([C@@H](C)CO)C(=O)Cc2cc(NC(=O)Cc3ccccc3)ccc2O[C@@H]1CN(C)S(C)(=O)=O	none (no result: Vif inh, GRIN3A LBD mod, NadD block, SMARCA2 act, SKN-1 block)
Cc1ccc(S(=O)(=O)CC(=O)Nc2nnc(C(C)C)s2)cc1	Vif inh 58
Cc1cccc(NC(=O)CSc2ncnc3sc(C)c(C)c23)n1	none
CN(C)C(=O)c1ccc(COc2ccccc2Br)o1	esBAF inh 62.1
O=C(NCc1ccccc1)c1cc(C2CCCCN2S(=O)(=O)Cc2ccccc2)on1 (stereo not given)	none (no result: GRIN3A LBD mod)
C[C@H](CO)N1C[C@H](C)[C@@H](CN(C)S(=O)(=O)c2ccc(Cl)cc2)Oc2ccc(NS(=O)(=O)c3cn(C)cn3)cc2CC1=O	none (no result: Vif inh, GRIN3A LBD mod, NadD block, SMARCA2 act, SKN-1 block)
C[C@H](CO)N1C[C@H](C)[C@H](CN(C)S(=O)(=O)c2ccc(Cl)cc2)OCCCC[C@H](C)Oc2ccc(NS(=O)(=O)c3cccs3)cc2C1=O	none (no result: Vif inh, GRIN3A LBD mod, NadD block, SMARCA2 act, SKN-1 block)
